# Measured values: PubChem BioAssay (NCATS)
# Results filed as inconclusive are left out. Where a call stands in place of a potency, no number is given. Activity calls are given as the source filed them. Unless noted, the call rests on the fitted dose curve; in most records, active means well fitted curve in the direction sought with a large enough effect; inconclusive means small, poorly fitted or top-dose-only effect, or another doubt; inactive means no such curve, though single readings can be large; an effect the other way counts as inactive or inconclusive.
# Columns and labels:
# [1] = molecular target: Cytochrome P450 2D6 (Homo sapiens) (UniProt P10635); assay: Cytochrome P450 family 2 subfamily D member 6 (CYP2D6) small molecule antagonists: luciferase biochemical (cell-free) qHTS assay (AID 1645840; active means well fitted curve in the direction sought with a large enough effect in the repeat runs; an effect the other way counts as inactive or inconclusive; further: nearly all actives have a fitted effect of over 55% in size; further: potency means the concentration at half of the fitted maximal effect)
# Method in brief: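 P450-Glo luminescent screen: recombinant CYP2D6 enzyme–proluciferin substrate mix preincubated with compound 10 min at room temperature, then NADPH regeneration added for 1 h at room temperature. Detection reagent added for 20 min; luciferin light read as relative luminescence units.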
# [2] = molecular target: Cytochrome P450 2C9 (Homo sapiens) (UniProt P11712); assay: Cytochrome P450 family 2 subfamily C member 9 (CYP2C9) small molecule antagonists: luciferase biochemical (cell-free) qHTS assay (AID 1645842; active means well fitted curve in the direction sought with a large enough effect in the repeat runs; an effect the other way counts as inactive or inconclusive; further: nearly all actives have a fitted effect of over 55% in size; further: potency means the concentration at half of the fitted maximal effect)
# Method in brief: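 Luminescence, after 20 min with luciferin detection reagent, reflected CYP2C9 turnover during a 1 h NADPH-driven reaction at 37C. Enzyme-substrate mix contained 0.4% bovine serum albumin and was preincubated with compound 10 min at room temperature.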
# [3] = Cytotoxicity counterscreen for inhibitors of SARS-CoV-2 cell entry (AID 1645845; calls by dose curve; further: nearly all actives have a fitted effect of over 50% in size)
# Method in brief: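 48 h compound treatment (after 1 h preincubation), HEK293-ACE2 cells, 37 C/5% CO2; ATP luminescence endpoint; normalized to cell wells and media blanks.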
# [4] = Primary qHTS to identify inhibitors of SARS-CoV-2 cell entry (AID 1645846; calls by dose curve; further: nearly all actives have a fitted effect of over 45% in size); details: activity change, negative = inhibition: at 57.1 µM (top of the series) unless noted
# Method in brief: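 HEK293-ACE2 (Expi293F, stable hACE2), 1500 cells/well, o/n 37C; cpd 23 nL pin, 1 h; MLV-PP w/ SARS-CoV-2-S (Wuhan-Hu-1, Δ19 C-term); 48 h 37C; Bright-Glo luminescence; normalized vs S-PP and bald PP.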
# [5] = Primary qHTS for inhibitors of nuclear receptor binding SET domain protein 2 (NSD2) in an isogenic RCH-ACV NSD2 p.E1099K mutant (9B) (AID 1645876); further: nearly all actives have a fitted effect of over 70% in size; further: potency means the concentration at half of the fitted maximal effect
# [6] = Primary qHTS for inhibitors of nuclear receptor binding SET domain protein 2 (NSD2) in an RCH-ACV wild type WT cells (2C) (AID 1645877); further: nearly all actives have a fitted effect of over 70% in size; further: potency means the concentration at half of the fitted maximal effect
# [7] = molecular target: Glutathione peroxidase 1 (Homo sapiens) (UniProt P07203); assay: Primary qHTS Assay for Inhibitors of Recombinant Selenoprotein Glutathione Peroxidase 1 (GPX1) (AID 1845191); further: nearly all actives have a fitted effect of over 65% in size
# Method in brief: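 10 nM GPX1 + cpd, 30 min RT; start w/ 1 mM GSH, 0.5 mM cumene hydroperoxide, 0.5 mM NADPH, 100 nM GR, 0.01% BSA; buffer 50 mM Tris-HCl pH 7.5, 2 mM EDTA, 150 mM NaCl; Fl 340/450, 0 & 15 min.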
# Papain (Carica papaya) = Papain (Carica papaya) (UniProt P00784); assay: Primary qHTS assay for inhibitors of the protease papain (AID 1645873);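 further: papain turnover of Z-FR-AMC read as the AMC fluorescence gain over 10 min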
# [8] = molecular target: Metallo-beta-lactamase type 2 (Klebsiella pneumoniae) (UniProt C7C422); assay: qHTS to identify inhibitors of the New Delhi Metallo-beta-lactamase (NDM): assay validation screen against the NCATS LOPAC Collection (AID 1794843);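 further: nitrocefin turnover by NDM-1 measured as 485 nm absorbance at plateau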
# Method in brief: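 NDM-1 at 2 nM final in 50 mM HEPES pH 7.0, 1 uM ZnSO4, 0.01% Tween20, preincubated with LOPAC compounds pinned in DMSO; 50 uM nitrocefin (stock) added. Hydrolysis read as absorbance at 485 nm in the plateau phase.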
# [9] = molecular target: Cytochrome P450 3A4 (Homo sapiens) (UniProt P08684); assay: Cytochrome P450 family 3 subfamily A member 4 (CYP3A4) small molecule antagonists: luciferase qHTS assay (AID 1645841; active means well fitted curve in the direction sought with a large enough effect in the repeat runs; an effect the other way counts as inactive or inconclusive; further: nearly all actives have a fitted effect of over 45% in size)
# Method in brief: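 Luminescent CYP3A4 activity readout: compounds plus enzyme-substrate mix 10 min at room temperature, reaction started with NADPH regenerating system for 1 h, stopped with detection reagent, read after 20 min. Ketoconazole served as control.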
# [10] = molecular target: Rap guanine nucleotide exchange factor 3 (Homo sapiens) (UniProt O95398); assay: Confirmatory qHTS for agonist of cAMP-regulated guanine nucleotide exchange factor 3 (EPAC1) (AID 1645881);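 further: EPAC1 catalysed release of BODIPY-GDP from Rap1B seen as fluorescence loss; nearly all actives have a fitted effect of over 75% in size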
# [11] = molecular target: Rap guanine nucleotide exchange factor 4 (Homo sapiens) (UniProt Q8WZA2); assay: Confirmatory qHTS for agonist of cAMP-regulated guanine nucleotide exchange factor 4 (EPAC2) (AID 1645884);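 further: nucleotide exchange releases bodipy-GDP from Rap1 and this lowers its fluorescence; nearly all actives have a fitted effect of over 65% in size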
# [12] = molecular target: Catechol O-methyltransferase (Homo sapiens) (UniProt P21964); assay: Confirmatory Screen for Target Class Profiling of Small Molecule Inhibitors of Methyltransferases (AID 1745852); details: MTase-Glo luminescence, SAH detection, recombinant enzyme; measured here: COMT max response; stronger effect = lower value
# [13] = molecular target: Guanidinoacetate N-methyltransferase (Homo sapiens) (UniProt Q14353); assay: as above; details: MTase-Glo luminescence, SAH detection, recombinant enzyme; at 57.3 µM (top of the series)
# [14] = molecular target: Nicotinamide N-methyltransferase (Homo sapiens) (UniProt P40261); assay: as above; details: MTase-Glo luminescence, SAH detection, recombinant enzyme; measured here: NNMT max response; stronger effect = lower value
# [15] = molecular target: Phenylethanolamine N-methyltransferase (Homo sapiens) (UniProt P11086); assay: as above; details: MTase-Glo luminescence, SAH detection, recombinant enzyme; measured here: PNMT max response; stronger effect = lower value
# [16] = NCATS anti-infectives library activity on HEK293 viability as a counter-qHTS vs the C. elegans viability qHTS (AID 1745854);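 further: HEK293 cells exposed to compounds for 24 hr before the viability read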
# Method in brief: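 HEK293 cells (1,500/well) exposed 24 hr at 37C to 1:5 titrations, up to 41.7 uM final; counter-screen to a C. elegans viability qHTS. Viability by CellTiter-Glo luminescence after 10 min at room temperature; digitonin as control.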
# [17] = molecular target: Rap guanine nucleotide exchange factor 3 (Homo sapiens) (UniProt O95398); assay: Confirmatory qHTS for antagonist of cAMP-regulated guanine nucleotide exchange factor 3 (EPAC1) (AID 1645880); further: nearly all actives have a fitted effect of over 55% in size
# Method in brief: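 Nucleotide exchange uses 100 nM EPAC1, 250 nM RAP1B-BODIPY-GDP and 50 uM GDP, with compounds in a concentration-titration series. After 5 min at room temperature, fluorescence (480 nm ex/540 nm em) is read every 5 min for 30 min. Data are normalized to control ATA and DMSO.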
# Chain of Glutathione peroxidase 1 (Homo sapiens) (P07203 whole entry, looked up): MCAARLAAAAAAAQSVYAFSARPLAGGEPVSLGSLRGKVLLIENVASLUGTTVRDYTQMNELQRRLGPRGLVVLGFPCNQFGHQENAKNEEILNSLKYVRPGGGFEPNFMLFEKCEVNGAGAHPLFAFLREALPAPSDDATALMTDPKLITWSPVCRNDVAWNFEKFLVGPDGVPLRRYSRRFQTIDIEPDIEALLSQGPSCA
# Chain of Cytochrome P450 2D6 (Homo sapiens) (P10635 whole entry, looked up): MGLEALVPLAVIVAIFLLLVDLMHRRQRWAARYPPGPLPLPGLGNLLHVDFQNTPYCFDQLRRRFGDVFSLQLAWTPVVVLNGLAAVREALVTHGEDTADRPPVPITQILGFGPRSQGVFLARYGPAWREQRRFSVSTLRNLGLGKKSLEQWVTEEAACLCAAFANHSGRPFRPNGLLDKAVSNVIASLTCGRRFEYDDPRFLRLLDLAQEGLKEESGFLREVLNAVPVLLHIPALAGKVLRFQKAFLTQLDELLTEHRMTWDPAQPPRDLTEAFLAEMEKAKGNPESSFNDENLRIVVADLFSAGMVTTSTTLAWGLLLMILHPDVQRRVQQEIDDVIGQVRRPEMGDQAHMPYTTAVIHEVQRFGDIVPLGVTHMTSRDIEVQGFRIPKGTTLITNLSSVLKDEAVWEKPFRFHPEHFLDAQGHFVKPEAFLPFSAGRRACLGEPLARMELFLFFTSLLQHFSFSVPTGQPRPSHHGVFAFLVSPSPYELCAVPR
# Chain of Cytochrome P450 2C9 (Homo sapiens) (P11712 whole entry, looked up): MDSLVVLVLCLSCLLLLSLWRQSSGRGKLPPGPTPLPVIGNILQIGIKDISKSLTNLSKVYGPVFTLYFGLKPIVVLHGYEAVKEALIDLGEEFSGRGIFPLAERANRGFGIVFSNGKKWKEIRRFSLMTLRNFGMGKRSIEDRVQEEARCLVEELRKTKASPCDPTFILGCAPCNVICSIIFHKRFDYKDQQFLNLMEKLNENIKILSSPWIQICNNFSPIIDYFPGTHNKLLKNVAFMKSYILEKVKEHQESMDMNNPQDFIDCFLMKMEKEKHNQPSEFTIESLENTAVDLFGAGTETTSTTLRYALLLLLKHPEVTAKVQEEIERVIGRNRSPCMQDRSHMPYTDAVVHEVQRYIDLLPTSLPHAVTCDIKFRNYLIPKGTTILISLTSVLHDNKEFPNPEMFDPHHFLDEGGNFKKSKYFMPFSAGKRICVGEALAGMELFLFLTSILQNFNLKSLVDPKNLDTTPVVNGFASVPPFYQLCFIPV
# Chain of Cytochrome P450 3A4 (Homo sapiens) (P08684 whole entry, looked up): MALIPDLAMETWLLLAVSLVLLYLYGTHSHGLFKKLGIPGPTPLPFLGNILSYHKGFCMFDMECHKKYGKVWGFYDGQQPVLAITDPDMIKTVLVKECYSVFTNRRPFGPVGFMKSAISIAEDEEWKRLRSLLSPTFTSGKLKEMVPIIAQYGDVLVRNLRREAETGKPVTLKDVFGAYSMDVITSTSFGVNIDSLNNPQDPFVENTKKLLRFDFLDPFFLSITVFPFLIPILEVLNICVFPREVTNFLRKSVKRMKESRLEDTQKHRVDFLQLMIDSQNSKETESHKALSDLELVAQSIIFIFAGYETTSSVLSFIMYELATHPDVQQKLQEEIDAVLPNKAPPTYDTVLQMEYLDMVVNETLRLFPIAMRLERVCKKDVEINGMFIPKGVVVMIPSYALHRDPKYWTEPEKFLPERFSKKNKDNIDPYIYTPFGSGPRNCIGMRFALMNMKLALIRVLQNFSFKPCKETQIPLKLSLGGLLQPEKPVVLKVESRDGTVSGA
# Chain of Rap guanine nucleotide exchange factor 3 (Homo sapiens) (O95398 whole entry, looked up): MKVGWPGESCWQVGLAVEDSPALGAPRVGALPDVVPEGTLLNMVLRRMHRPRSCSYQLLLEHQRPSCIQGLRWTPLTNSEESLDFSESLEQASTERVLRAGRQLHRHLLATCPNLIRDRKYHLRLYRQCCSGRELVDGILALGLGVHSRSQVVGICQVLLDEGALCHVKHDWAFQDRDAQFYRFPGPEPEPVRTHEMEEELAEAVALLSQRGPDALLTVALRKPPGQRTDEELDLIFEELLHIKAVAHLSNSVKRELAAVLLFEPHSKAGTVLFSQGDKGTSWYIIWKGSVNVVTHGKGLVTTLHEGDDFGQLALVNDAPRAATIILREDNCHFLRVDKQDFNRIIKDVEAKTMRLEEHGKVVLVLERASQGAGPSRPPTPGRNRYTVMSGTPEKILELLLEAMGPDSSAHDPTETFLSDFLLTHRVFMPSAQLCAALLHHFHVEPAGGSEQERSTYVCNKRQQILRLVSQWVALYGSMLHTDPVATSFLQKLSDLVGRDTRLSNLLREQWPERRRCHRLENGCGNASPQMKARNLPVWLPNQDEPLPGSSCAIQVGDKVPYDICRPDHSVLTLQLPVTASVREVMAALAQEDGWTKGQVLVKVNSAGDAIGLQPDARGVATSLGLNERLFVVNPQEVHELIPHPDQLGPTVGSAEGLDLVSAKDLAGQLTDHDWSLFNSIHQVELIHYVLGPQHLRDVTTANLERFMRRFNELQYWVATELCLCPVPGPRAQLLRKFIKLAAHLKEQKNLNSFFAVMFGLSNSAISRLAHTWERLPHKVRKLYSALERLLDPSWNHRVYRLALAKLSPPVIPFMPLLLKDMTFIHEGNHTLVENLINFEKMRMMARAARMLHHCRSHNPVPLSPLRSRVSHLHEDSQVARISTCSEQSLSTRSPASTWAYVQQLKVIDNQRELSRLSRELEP
# Chain of Papain (Carica papaya) (P00784 whole entry, looked up): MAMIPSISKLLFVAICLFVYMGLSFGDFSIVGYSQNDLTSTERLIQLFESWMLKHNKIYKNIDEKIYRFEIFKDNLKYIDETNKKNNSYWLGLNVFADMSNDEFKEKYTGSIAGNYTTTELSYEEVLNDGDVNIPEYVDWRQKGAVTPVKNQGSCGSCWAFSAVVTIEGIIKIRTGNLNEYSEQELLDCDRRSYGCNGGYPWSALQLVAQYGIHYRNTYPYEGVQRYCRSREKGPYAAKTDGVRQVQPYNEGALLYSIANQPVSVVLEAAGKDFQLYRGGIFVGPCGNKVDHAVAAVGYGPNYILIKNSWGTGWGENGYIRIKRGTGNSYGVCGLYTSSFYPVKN
# Chain of Rap guanine nucleotide exchange factor 4 (Homo sapiens) (Q8WZA2 whole entry, looked up): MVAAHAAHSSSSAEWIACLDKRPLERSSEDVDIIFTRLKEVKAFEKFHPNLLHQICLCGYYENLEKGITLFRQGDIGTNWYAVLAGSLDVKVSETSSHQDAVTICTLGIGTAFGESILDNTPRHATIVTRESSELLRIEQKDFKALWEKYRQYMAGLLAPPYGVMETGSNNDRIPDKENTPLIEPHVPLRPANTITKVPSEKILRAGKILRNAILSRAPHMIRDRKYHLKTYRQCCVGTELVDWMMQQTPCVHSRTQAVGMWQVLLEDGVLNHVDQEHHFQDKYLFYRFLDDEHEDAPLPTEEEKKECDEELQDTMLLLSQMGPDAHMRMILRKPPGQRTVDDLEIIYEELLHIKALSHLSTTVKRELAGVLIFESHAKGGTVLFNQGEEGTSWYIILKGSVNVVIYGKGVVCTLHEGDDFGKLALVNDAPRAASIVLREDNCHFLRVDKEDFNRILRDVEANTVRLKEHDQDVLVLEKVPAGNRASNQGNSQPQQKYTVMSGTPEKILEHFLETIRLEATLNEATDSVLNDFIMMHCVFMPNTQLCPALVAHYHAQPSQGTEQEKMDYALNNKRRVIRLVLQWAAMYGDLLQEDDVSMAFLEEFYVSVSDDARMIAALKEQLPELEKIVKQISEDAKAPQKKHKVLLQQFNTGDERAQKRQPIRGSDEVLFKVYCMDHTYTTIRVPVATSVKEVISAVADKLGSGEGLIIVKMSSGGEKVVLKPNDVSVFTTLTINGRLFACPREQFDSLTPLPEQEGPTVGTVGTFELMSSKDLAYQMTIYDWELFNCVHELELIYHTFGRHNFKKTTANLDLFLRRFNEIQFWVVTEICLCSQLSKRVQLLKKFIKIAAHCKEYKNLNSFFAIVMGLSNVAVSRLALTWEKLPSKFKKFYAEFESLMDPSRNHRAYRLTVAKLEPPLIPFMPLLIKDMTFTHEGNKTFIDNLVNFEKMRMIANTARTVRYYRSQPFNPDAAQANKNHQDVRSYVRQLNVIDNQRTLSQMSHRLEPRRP
# Chain of Metallo-beta-lactamase type 2 (Klebsiella pneumoniae) (C7C422 whole entry, looked up): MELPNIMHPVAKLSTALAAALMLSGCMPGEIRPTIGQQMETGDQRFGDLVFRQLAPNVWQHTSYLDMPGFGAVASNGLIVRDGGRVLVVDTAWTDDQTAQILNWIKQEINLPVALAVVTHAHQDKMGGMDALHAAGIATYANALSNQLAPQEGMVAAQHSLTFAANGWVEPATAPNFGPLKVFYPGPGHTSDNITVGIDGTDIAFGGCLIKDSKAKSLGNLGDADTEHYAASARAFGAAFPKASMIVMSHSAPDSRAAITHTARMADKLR
# Chain of Nicotinamide N-methyltransferase (Homo sapiens) (P40261 whole entry, looked up): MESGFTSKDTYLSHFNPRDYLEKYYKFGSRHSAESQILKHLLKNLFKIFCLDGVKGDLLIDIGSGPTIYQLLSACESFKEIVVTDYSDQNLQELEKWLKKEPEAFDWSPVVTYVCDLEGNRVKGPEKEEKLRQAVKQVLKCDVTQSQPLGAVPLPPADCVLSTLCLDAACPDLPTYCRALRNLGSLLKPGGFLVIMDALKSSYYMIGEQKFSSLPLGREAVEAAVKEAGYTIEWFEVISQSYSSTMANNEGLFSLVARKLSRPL
# Chain of Phenylethanolamine N-methyltransferase (Homo sapiens) (P11086 whole entry, looked up): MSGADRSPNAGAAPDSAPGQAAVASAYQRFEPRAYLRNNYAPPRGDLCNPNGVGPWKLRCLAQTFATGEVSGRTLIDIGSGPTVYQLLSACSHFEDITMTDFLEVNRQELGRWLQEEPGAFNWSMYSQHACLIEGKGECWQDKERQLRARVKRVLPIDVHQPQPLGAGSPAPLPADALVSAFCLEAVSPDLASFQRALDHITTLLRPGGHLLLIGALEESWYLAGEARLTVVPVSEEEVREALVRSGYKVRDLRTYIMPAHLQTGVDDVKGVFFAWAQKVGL
smiles,measurement,setting,value
CCC(C)C(C)(COC(N)=O)COC(N)=O (stereo unspecified),Potency,[1],inactive
same,Potency,[2],inactive
same,Potency,[3],inactive
same,"activity change, negative = inhibition",[4],-15.3%
same,Potency,[5],inactive
same,Potency,[6],inactive
same,Potency,[7],inactive
C[C@]12CCC(=O)C=C1CC[C@@H]1[C@H]3CC[C@](C)(O)[C@@]3(C)CC[C@@H]12,Potency,[1],43.5 µM (active)
same,Potency,[2],42.6 µM (active)
same,Potency,[5],34.7 µM (active)
same,Potency,[6],21.9 µM (active)
CC[N+]1(CC)CCC(OC(=O)C(O)(c2ccccc2)c2ccccc2)C1 (stereo unspecified),Potency,[1],12.9 µM (active)
same,Potency,[2],inactive
same,Potency,[5],inactive
same,Potency,[6],inactive
CCC1(c2ccc(N)cc2)CCC(=O)NC1=O (stereo unspecified),Potency,[1],inactive
same,Potency,[2],inactive
same,Potency,[3],inactive
same,Potency,[4],inactive
same,outcome,Papain (Carica papaya),inactive
same,Potency,[5],inactive
same,Potency,[6],inactive
same,outcome,[8],inactive
same,Potency,[7],inactive
CC(C)c1c(CN(C)C(C)Cc2ccccc2)n(C)n(-c2ccccc2)c1=O (stereo unspecified),Potency,[1],inactive
same,Potency,[2],7.76 µM (active)
same,Potency,[5],inactive
same,Potency,[6],inactive
CCOP(=S)(OCC)Oc1ccc2c(C)c(Cl)c(=O)oc2c1,Potency,[1],15.5 µM (active)
same,Potency,[2],6.92 µM (active)
same,Potency,[3],inactive
same,"activity change, negative = inhibition",[4],69.2%
same,Potency,[5],7.5 µM (active)
same,Potency,[6],6.68 µM (active)
same,Potency,[7],inactive
C[C@]12Cc3cn[nH]c3C[C@@H]1CC[C@@H]1[C@@H]2CC[C@@]2(C)[C@H]1CC[C@]2(C)O,Potency,[1],1.95 µM (active)
same,Potency,[2],0.692 µM (active)
same,Potency,[3],inactive
same,"activity change, negative = inhibition",[4],-13.6%
same,Potency,[6],inactive
same,Potency,[7],inactive
COc1cc(CC(C)N)cc(OC)c1OC (stereo unspecified),Potency,[1],30.6 µM (active)
same,Potency,[2],inactive
COc1cc(OC)c(OC)cc1C=O,Potency,[1],inactive
same,Potency,[2],inactive
same,Potency,[5],inactive
same,Potency,[6],inactive
Nc1ccccc1C(=O)O,Potency,[1],inactive
same,Potency,[2],inactive
c1ccc(CN2CCNCC2)cc1,Potency,[1],30.6 µM (active)
same,Potency,[2],inactive
same,Potency,[5],inactive
same,Potency,[6],inactive
Clc1ccccc1N1CCNCC1,Potency,[1],13.8 µM (active)
same,Potency,[9],inactive
same,Potency,[2],inactive
same,Potency,[5],inactive
same,Potency,[6],inactive
CCN[C@H](C)Cc1cccc(C(F)(F)F)c1,Potency,[1],3.16 µM (active)
same,Potency,[2],inactive
same,Potency,[5],inactive
NC1=NC(=O)C(c2ccccc2)O1 (stereo unspecified),Potency,[1],inactive
same,Potency,[2],inactive
same,Potency,[5],inactive
same,Potency,[6],inactive
O=C(N/N=C/c1ccc([N+](=O)[O-])o1)c1cc([N+](=O)[O-])cc([N+](=O)[O-])c1O,Potency,[1],0.617 µM (active)
same,Potency,[2],inactive
C[N+]1(CCF)[C@@H]2CC[C@H]1CC(OC(=O)C(O)(c1ccccc1)c1ccccc1)C2 (stereo partly specified),Potency,[1],15.5 µM (active)
same,Potency,[2],inactive
same,Potency,[3],inactive
same,Potency,[5],inactive
same,Potency,[6],inactive
same,Potency,[7],inactive
CN1C(=O)NC(=O)C(C)(C2=CCCCC2)C1=O (stereo unspecified),Potency,[1],inactive
same,Potency,[2],inactive
same,Potency,[3],inactive
same,"activity change, negative = inhibition",[4],3.11%
same,Potency,[5],inactive
same,Potency,[6],inactive
same,Potency,[7],inactive
C[C@]12CC[C@@H]3c4ccc(OC(=O)N(CCCl)CCCl)cc4CC[C@H]3[C@@H]1CC[C@@H]2O,Potency,[1],inactive
same,Potency,[9],inactive
same,Potency,[2],inactive
same,Potency,[4],inactive
same,outcome,[10],inactive
same,outcome,[11],inactive
same,Potency,[7],inactive
COC(=O)C(Cl)C(=O)OC,Potency,[1],inactive
same,Potency,[2],inactive
same,Potency,[5],inactive
same,Potency,[6],inactive
COP(=S)(OC)Oc1ccc(SC)c(C)c1,Potency,[1],inactive
same,Potency,[2],3.89 µM (active)
same,Potency,[3],inactive
same,"activity change, negative = inhibition",[4],-16.5%
same,Potency,[5],inactive
same,Potency,[6],inactive
same,Potency,[7],inactive
C=C(C)[C@H]1CN[C@H](C(=O)O)[C@H]1CC(=O)O,Potency,[1],inactive
same,Potency,[2],inactive
same,Potency,[3],inactive
same,Potency,[4],inactive
same,outcome,Papain (Carica papaya),inactive
same,Potency,[5],inactive
same,Potency,[6],inactive
same,Potency,[7],inactive
CCN(CC)CCc1c[nH]c2ccccc12,Potency,[1],5.91 µM (active)
same,Potency,[9],inactive
same,Potency,[2],inactive
NCCc1ccc(O)cc1,Potency,[1],13.8 µM (active)
same,Potency,[2],inactive
same,outcome,Papain (Carica papaya),inactive
same,Potency,[5],inactive
same,activity,[12],-7.57%
same,"activity change, negative = inhibition",[13],0.255%
same,activity,[14],-9.22%
same,activity,[15],-8.79%
same,outcome,[8],inactive
same,Potency,[7],inactive
CCCCCCCCCCCCCCCCCC(=O)O,Potency,[1],inactive
same,Potency,[2],inactive
same,Potency,[3],inactive
same,"activity change, negative = inhibition",[4],-6.11%
CC(C)=CC1C(C(=O)OCN2C(=O)C3=C(CCCC3)C2=O)C1(C)C (stereo unspecified),Potency,[1],6.92 µM (active)
same,Potency,[2],8.71 µM (active)
same,Potency,[5],inactive
same,Potency,[6],inactive
Nc1nc(N)nc(NC2CC2)n1,Potency,[1],inactive
same,Potency,[9],inactive
same,Potency,[2],inactive
same,Potency,[5],inactive
same,Potency,[6],inactive
CCC(CC)(CNC(=O)CCCO)c1cccc(OC)c1,Potency,[2],inactive
same,Potency,[3],inactive
same,"activity change, negative = inhibition",[4],-32.3%
same,Potency,[5],inactive
same,Potency,[6],inactive
same,Potency,[7],inactive
O=C1OC(c2ccc(O)c(S(=O)(=O)O)c2)(c2ccc(O)c(S(=O)(=O)O)c2)c2c(Br)c(Br)c(Br)c(Br)c21,Potency,[2],inactive
same,Potency,[3],inactive
same,Potency,[4],inactive
same,Potency,[5],inactive
same,Potency,[6],inactive
same,Potency,[7],inactive
O=C1c2ccccc2C(=O)c2ccccc21,Potency,[2],inactive
same,Potency,[3],inactive
same,Potency,[4],inactive
same,Potency,[5],inactive
same,Potency,[6],inactive
same,outcome,[16],inactive
same,Potency,[7],inactive
CCC1(c2ccccc2)C(=O)N(COC)C(=O)N(COC)C1=O,Potency,[1],inactive
same,Potency,[2],inactive
same,Potency,[5],inactive
same,Potency,[6],inactive
O=C1c2ccccc2C(=O)C1C(=O)C(c1ccccc1)c1ccccc1,Potency,[1],19.2 µM (active)
same,Potency,[2],0.384 µM (active)
same,outcome,[17],inactive
same,outcome,[10],inactive
same,outcome,[11],inactive
CC(C(=O)c1ccccc1)N(C)C (stereo unspecified),Potency,[2],inactive
ClCCN1CCCC1,Potency,[1],inactive
same,Potency,[2],inactive
same,Potency,[5],inactive
same,Potency,[6],inactive
C#CC(O)(C=CCl)CC (stereo unspecified),Potency,[2],inactive
same,Potency,[3],inactive
same,"activity change, negative = inhibition",[4],-20.1%
same,Potency,[5],inactive
same,Potency,[6],inactive
same,Potency,[7],inactive
